The record followed here is PubChem BioAssay (NCATS).

For assay [1], the system named is Zika virus NS2B-NS3 protease (linked construct). Kind of assay: Confirmatory screen NINDS AMC qHTS for Zika virus inhibitors (AID 1347152).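 Note: top concentration of the series differs between compounds; 0% = no-inhibitor control and -100% = no-enzyme control; nearly all actives have a fitted effect of over 70% in size.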 In short, it runs like this:
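IC50s from 4-parameter Hill fits of percent inhibition, based on AMC fluorescence gain (340/450 nm) over 15 min with 10 microM Bz-Nle-KRR-AMC. Enzyme: 1 nM linked NS2B-NS3 in Tris-HCl pH 8.0; 15-min compound preincubation.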
On the technique in general: qHTS replaces the single test concentration by a dilution series.

The test system of assay [2] is Zika virus NS2B-NS3 protease (unlinked complex). Nature of the assay: Confirmatory screen GU AMC qHTS for Zika virus inhibitors (AID 1347153).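 Note: percent inhibition with 0% = no inhibitor control and 100% = no enzyme control; nearly all actives have a fitted effect of over 70% in size.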 In short, it runs like this: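 Fluorescence change (ex 340/em 450 nm) over 15 min, ~20% substrate conversion, normalized to no-inhibitor and no-enzyme controls, then Hill-fitted. Unlinked protease at 25 nM; AMC peptide 10 µM.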

Assay [3] relates to Zika virus NS2B-NS3 protease. Nature of the assay: Primary screen GU AMC qHTS for Zika virus inhibitors (AID 1347154).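 Note: 0% = no-inhibitor control and -100% = no-enzyme control; nearly all actives have a fitted effect of over 70% in size.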 In short, it runs like this: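 Unlinked Zika NS2B hydrophilic domain–NS3 protease complex at 25 nM in 10 mM Tris-HCl pH 8.0, 0.01% Tween 20, with an AMC peptide substrate. Fluorescence change (340/450 nm) over 15 min at room temperature, normalized to controls, fitted to 4-parameter Hill.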

Assay [4] can be described thus: Confirmatory screen NINDS Rhodamine qHTS for Zika virus inhibitors (AID 1347161).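 For activity change, negative = inhibition: purified Zika NS2B-NS3 protease with linked NS2B cofactor domain and Rhodamine110 peptide substrate; series mostly up to about 110 µM; plate controls were no-inhibitor control for no effect and no-enzyme control for full effect.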 Note: nearly all actives have a fitted effect of over 60% in size. Note: potency is the fitted concentration of half-maximal effect. In short, it runs like this:
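Purified linked NS2B-NS3 protease (NS2B hydrophilic domain joined to NS3 protease by flexible linker), 25 nM in 10 mM Tris-HCl pH 8.0, 0.01% Tween 20. Compounds titrated, 15 min preincubation at room temperature; 1.5 microM Rhodamine110 substrate, FITC fluorescence change over 15 min.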

Assay [5] deals with Lysine-specific demethylase 5B (Homo sapiens) (UniProt Q9UGL1). Nature of the assay: Optimization screen for KDM5B Histone Demethylases FDH coupled qHTS against the LOPAC library (AID 1347166). Note: 0% is about no effect. In short, it runs like this:
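KDM5BDeltaAP (200nM final) in 50mM HEPES pH 7.5, 0.01% Tween-20 was preincubated with compound for 10 min at room temperature. A substrate mix of 12.5uM H3K4Me3, 25uM a-ketoglutarate, ascorbate, Fe2+, NAD+ and formaldehyde dehydrogenase was then added. NADH fluorescence (340/450 nm) was read initially and after 30 min.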

A short description of assay [6]: Vero cells viability qHTS for Zika virus inhibitors (AID 1347167). Note: % is set by controls: 0 for no effect and ±100 for the full control effect. In short, it runs like this:
(§1)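 qHTS titration; 24-48 h compound exposure, 37 degrees C/5% CO2; DMEM, 4% FBS; CellTiter Glo ATP luminescence.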

A short description of assay [7]: HepG2 cells viability qHTS for Zika virus inhibitors (AID 1347168). Note: % is set by controls: 0 for no effect and ±100 for the full control effect. In short, it runs like this:
as §1

The nature of assay [8]: Tertiary RLuc qRT-PCR qHTS assay for Zika virus inhibitors (AID 1347169). Note: top concentration of the series differs between compounds; % is set by controls: 0 for no effect and ±100 for the full control effect; nearly all actives have a fitted effect of over 55% in size. In short, it runs like this: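 Orthogonal cell-based readout: luminescence measured 1-1.5 hrs after adding live-cell Renilla substrate to Vero cells that had been infected with ZIKV-RLuc (MOI 1-2) post-compound, incubated 48-72 hrs at 37 degrees C.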
For orientation: In qPCR the cycle at which signal appears reflects the starting amount.

The nature of assay [9]: qHTS to identify inhibitors of the type 1 interferon - major histocompatibility complex class I in skeletal muscle: primary screen against the NCATS LOPAC collection (AID 1347405).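 Note: human myoblasts with HiBiT tag on endogenous HLA-B stimulated by IFN-beta; lytic HiBiT luminescence reporting HLA-B protein level; % is set by controls: 0 for no effect and ±100 for the full control effect.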 In short, it runs like this: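 First, engineered myoblasts carrying HLA-B-HiBiT were seeded in medium lacking dexamethasone with 4 ng/ml IFN-beta. After 1 hr, compounds were pinned in (top 46 uM final, 7 points). After 24 hrs at 37 C, luminescence was measured following 10 min lysis.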

Assay [10] is described as follows: qHTS to identify inhibitors of the type 1 interferon - major histocompatibility complex class I in skeletal muscle: primary screen against the NCATS Pharmaceutical Collection (AID 1347407).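 Note: luminescence of HiBiT knocked into endogenous HLA-B as interferon-induced MHC class I level; % is set by controls: 0 for no effect and ±100 for the full control effect.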 In short, it runs like this: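 Compounds […] were added to CRISPR-engineered HLA-B-HiBiT C25cl48 human myoblasts with 4.0 ng/ml IFN-beta. After 24 hrs at 37 C, cells were lysed and HiBiT luminescence measured.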

Assay [11] in a line: qHTS for inhibitors of adenylyl cyclases using a fission yeast platform: a pilot screen against the NCATS LOPAC library (AID 1347410).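 Note: plate controls were DMSO vehicle for no effect and DPI positive control for full effect.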 In short, it runs like this: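 GFP from fbp1-GFP reporter, read by Acumen laser cytometry, indicates AC inhibition in fission yeast expressing AC9, GNAS and PDE4D2. Cells grown 18 h in the dark at 30C with compounds, final up to 57 uM.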
Assay [12] addresses Protein phosphatase 1D (Homo sapiens) (UniProt O15297). Nature of the assay: RapidFire Mass Spectrometry qHTS Assay for Modulators of WT P53-Induced Phosphatase 1 (WIP1) (AID 1347424).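 Note: series mostly up to about 63 µM; plate controls were DMSO wells for no effect and GSK830371 inhibitor control at 10 µM for full effect.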 In short, it runs like this:
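RapidFire MS readout of dephosphorylated VEPPL-S-QETFS product, with 1 uM isotope-labelled peptide standard. Reaction: 10 nM WIP1, 2 uM phosphopeptide substrate, 5 min, room temperature, after 1 h compound preincubation; stopped with 0.5% formic acid.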

For assay [13] the target is unchanged. Nature of the assay: Rhodamine-PBP qHTS Assay for Modulators of WT P53-Induced Phosphatase 1 (WIP1) (AID 1347425). Note: % of control where 0% means no effect. In short, it runs like this: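 5 nM WIP1 + 10 uM Rh-PBP, 50 mM Tris pH 7.5, 30 mM MgCl2, 1 mM TCEP, 0.1 mM EGTA, BSA; cpds pinned, 1 hr RT; + 10 uM phosphopeptide; fluorescence 1-min reads x 11 min; delta = f1 - f0.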
Assay [14] in a line: Validation qHTS assay for inhibitors of Activation Induced Cytidine Deaminase (AID): UDG Counterscreen signal (AID 1347427). Note: 0% is about no effect. In short, it runs like this:
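Fluorescence at 560 nm excitation, 665 nm emission reports UDG signal after 250 mM NaOH (2x) addition and 30 min. Enzymes (AID 1 uM, UDG 2 U/mL, at 4/3x) preincubated 10 min with compound, then 4 h with 4x 250 nM DJC20/DJC23 substrate at room temperature.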

The target of assay [15] is Single-stranded DNA cytosine deaminase (Homo sapiens) (UniProt Q9GZX7). Nature of the assay: Validation qHTS assay for inhibitors of Activation Induced Cytidine Deaminase (AID): AID signal (AID 1347429). Note: % is set by controls: 0 for no effect and ±100 for the full control effect. In short, it runs like this:
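Steps: dispense AID with UDG; pin-transfer compound up to 114 uM final; add DJC20/DJC23 substrate and hold 4 hr at room temperature; add NaOH, hold 30 min; read FRET signal (540/590 nm).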

Assay [16] is described as follows: Primary qHTS for inhibitors of La Crosse Virus (LACV) - induced cell death in SH-SY5Y cells (AID 1508616).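 Note: top concentration of the series differs between compounds; 0% = infected DMSO wells and 100% = uninfected DMSO wells; higher means more rescue of cells from virus-induced death.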 In short, it runs like this:
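SH-SY5Y, 6000 cells/well; cpd via pin tool in DMSO; LACV 0.01 MOI; 6 d 37C 5% CO2; ATPLite, 5 min RT; luminescence normalized to ±virus DMSO controls.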

The test system of assay [17] is Zika virus NS2B-NS3 protease (linked construct). Nature of the assay: 384 well plate NINDS Rhodamine confirmatory qHTS for Zika virus inhibitors (AID 1347164). Note: potency is the fitted concentration of half-maximal effect; nearly all actives have a fitted effect of over 65% in size. The settings on record: rhodamine-110 peptide substrate fluorescence. In short, it runs like this: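 Fluorescence at 485/538 nm was measured 25 minutes after adding 10 microM Ac-LKRR-Rd substrate, in the dark at room temperature. The protease (5, 30 or 60 nM final) had been preincubated ~15 minutes with compound; aprotinin as control.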

Values without a mark were called inactive. Inconclusive results are not listed. Active and inactive are the calls of the source. Calls come from the whole dose curve; as a rule, active = well fitted curve in the direction sought with a large enough effect; inconclusive = small, poorly fitted or top-dose-only effect, or another doubt; inactive = no such curve, though single readings can be large; an effect the other way counts as inactive or inconclusive.

Single-stranded DNA cytosine deaminase (Homo sapiens), sequence (Q9GZX7 whole entry, looked up): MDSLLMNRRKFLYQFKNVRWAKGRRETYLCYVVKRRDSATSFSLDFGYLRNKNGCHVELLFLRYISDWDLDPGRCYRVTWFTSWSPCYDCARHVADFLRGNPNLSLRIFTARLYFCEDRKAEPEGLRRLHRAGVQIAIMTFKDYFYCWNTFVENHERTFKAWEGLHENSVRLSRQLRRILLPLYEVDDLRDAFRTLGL
Lysine-specific demethylase 5B (Homo sapiens), sequence (Q9UGL1 whole entry, looked up): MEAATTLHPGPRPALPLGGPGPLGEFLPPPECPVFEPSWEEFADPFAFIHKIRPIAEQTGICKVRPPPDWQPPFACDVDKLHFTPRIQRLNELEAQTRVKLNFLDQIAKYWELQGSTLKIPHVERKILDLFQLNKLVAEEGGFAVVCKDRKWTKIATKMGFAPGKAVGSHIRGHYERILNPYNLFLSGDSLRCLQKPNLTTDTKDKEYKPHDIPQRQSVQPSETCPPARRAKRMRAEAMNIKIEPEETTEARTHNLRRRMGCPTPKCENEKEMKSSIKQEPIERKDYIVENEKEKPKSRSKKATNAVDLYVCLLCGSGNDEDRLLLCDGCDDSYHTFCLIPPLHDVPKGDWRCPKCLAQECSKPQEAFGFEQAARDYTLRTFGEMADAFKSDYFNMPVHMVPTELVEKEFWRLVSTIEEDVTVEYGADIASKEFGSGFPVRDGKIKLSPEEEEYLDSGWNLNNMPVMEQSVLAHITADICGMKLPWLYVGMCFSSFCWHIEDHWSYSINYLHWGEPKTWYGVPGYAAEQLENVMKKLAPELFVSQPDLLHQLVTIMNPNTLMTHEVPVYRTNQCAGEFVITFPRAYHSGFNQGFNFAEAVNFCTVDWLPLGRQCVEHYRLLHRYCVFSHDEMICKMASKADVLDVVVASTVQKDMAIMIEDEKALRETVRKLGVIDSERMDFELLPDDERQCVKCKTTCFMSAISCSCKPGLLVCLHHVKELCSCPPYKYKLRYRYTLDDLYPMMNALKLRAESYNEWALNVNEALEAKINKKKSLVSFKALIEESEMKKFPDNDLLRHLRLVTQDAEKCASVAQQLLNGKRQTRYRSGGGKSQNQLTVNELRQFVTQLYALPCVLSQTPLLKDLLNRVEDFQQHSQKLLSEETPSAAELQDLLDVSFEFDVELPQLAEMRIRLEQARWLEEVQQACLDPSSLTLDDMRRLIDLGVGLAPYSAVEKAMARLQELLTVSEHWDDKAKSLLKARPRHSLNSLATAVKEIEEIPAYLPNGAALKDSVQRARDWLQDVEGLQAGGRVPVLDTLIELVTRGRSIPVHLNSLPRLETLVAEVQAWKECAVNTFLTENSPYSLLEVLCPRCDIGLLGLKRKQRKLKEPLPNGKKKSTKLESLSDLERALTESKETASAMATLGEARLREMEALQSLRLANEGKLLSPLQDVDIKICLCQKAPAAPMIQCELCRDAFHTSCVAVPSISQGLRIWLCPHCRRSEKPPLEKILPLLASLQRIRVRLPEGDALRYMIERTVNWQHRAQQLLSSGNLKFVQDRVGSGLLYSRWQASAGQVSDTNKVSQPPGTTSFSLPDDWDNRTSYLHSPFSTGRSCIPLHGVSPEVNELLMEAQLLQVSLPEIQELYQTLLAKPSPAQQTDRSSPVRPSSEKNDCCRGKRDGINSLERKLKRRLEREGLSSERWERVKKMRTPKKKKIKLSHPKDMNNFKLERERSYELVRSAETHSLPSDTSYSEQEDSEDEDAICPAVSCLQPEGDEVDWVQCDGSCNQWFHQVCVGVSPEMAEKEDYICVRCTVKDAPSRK
Protein phosphatase 1D (Homo sapiens), sequence (O15297 whole entry, looked up): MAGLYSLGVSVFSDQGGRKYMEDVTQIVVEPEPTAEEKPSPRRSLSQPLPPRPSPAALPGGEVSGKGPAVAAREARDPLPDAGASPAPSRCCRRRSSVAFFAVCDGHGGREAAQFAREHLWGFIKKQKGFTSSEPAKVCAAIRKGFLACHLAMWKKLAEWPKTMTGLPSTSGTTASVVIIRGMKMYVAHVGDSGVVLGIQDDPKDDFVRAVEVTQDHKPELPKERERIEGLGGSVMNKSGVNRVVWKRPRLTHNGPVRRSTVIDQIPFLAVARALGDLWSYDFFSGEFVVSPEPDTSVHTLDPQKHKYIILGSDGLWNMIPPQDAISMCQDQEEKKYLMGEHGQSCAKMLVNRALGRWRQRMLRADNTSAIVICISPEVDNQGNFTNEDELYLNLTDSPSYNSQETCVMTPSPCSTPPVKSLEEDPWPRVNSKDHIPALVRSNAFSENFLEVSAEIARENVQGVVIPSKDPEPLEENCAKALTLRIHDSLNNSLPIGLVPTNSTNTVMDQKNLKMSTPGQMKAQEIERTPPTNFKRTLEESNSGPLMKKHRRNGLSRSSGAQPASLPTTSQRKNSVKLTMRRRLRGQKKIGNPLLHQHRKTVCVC

With `CCN1CCc2nc(N)oc2CC1`, the outcome in assay [1], in assay [2], in [3], in [6], in assay [7] and in [8] was inactive. The result in [11], in assay [13] and in [14] was inactive. Besides, the Potency result in assay [4], in [5], in assay [9], in assay [10], in [12] and in assay [15] was “inactive” in each case. Besides, the Potency entry in assay [16] is “inactive”.
For the molecule `O=C(CCCN1CCC(O)(c2cccc(C(F)(F)F)c2)CC1)c1ccc(F)cc1`, the result in [3], in assay [11], in [13] and in assay [14] was inactive. In addition, the Potency result in assay [5], in assay [9], in assay [10], in assay [12], in assay [15] and in assay [16] was “inactive” throughout.
Consider `CN(C)[C@@H]1C(=O)C(C(N)=O)=C(O)[C@@]2(O)C(=O)C3=C(O)c4c(O)ccc(Cl)c4[C@@H](O)[C@H]3C[C@@H]12`, for which the molecule was called inactive in assay [3], in assay [11], in assay [13] and in [14]. Moreover, the figures for the Potency in [4] and in assay [17] were 12.4 µM (active) and 25.1 µM (active), respectively. Further, the Potency entry in assay [9], in [10], in [12], in assay [15] and in assay [16] was “inactive” each time.
In the case of `C[C@]12CCC(=O)C=C1CC[C@@H]1[C@@H]2C(=O)C[C@@]2(C)[C@H]1CC[C@]2(O)C(=O)CO`, the call in assay [3], in assay [11], in assay [13] and in [14] was inactive. Further, the Potency result in [5], in [9], in assay [10], in assay [12], in [15] and in assay [16] was “inactive” in each case.
With `CN(C)CCOC(=O)COc1ccc(Cl)cc1`, the outcome in [3], in assay [11], in assay [13] and in assay [14] was inactive. In addition, the Potency result in assay [5], in assay [9], in [10], in assay [12], in assay [15] and in [16] was “inactive” each time.
For the molecule `CN(C)C(=O)Oc1ccc[n+](C)c1`, the call in [3], in [11], in assay [13] and in [14] was inactive. Also, the Potency result in assay [5], in [9], in assay [10], in assay [12], in assay [15] and in [16] was “inactive” throughout.
Regarding `C[N+](C)(C)CCOC(=O)CCC(=O)OCC[N+](C)(C)C`, the molecule was called inactive in assay [3], in [11], in assay [13] and in [14]. Also, the Potency result in assay [5], in [9], in assay [10], in assay [12], in assay [15] and in assay [16] was “inactive” each time.
Regarding `C#CCN(C)CCCOc1ccc(Cl)cc1Cl`, the call in assay [3], in [11], in assay [13] and in [14] was inactive. The Potency result in assay [5], in assay [9], in assay [10], in assay [12], in assay [15] and in assay [16] was “inactive” each time.
For `NCCCNCCSP(=O)(O)O`, the activity change, negative = inhibition in assay [3] is -3.39% [at 6.83 µM]; in assay [10] it was 3.17% [at 9.18 µM]; in [12], 0.628% [at 12.6 µM]; in assay [13], 1.47% [at 11.5 µM]. For the same molecule, the Potency result in [5], in assay [9], in [15] and in assay [16] was “inactive” in each case. Further, the molecule was classed as inactive in assay [11] and in assay [14].
With `CC(C)NNC(=O)c1ccncc1`, the call in assay [3], in assay [11], in [13] and in [14] was inactive. Moreover, the Potency entry in assay [5], in [9], in assay [10], in [12], in assay [15] and in [16] was “inactive” in each case.
Regarding `CCCCNc1c(C(=O)OCC)c(C)nc2c1cnn2CC`, the molecule was called inactive in [3], in [11], in assay [13] and in assay [14]. In addition, the Potency result in [5], in assay [9], in [10], in [12], in [15] and in assay [16] was “inactive” each time.
